According to ChEMBL document CHEMBL1157539, “Thousands of chemical starting points for antimalarial lead identification” (Nature, 2010):

Test system: Plasmodium falciparum
Assay: GSK_TCMDC: Inhibition of Plasmodium falciparum 3D7 in whole red blood cells, using parasite LDH activity as an index of growth. Test compounds present at 2uM
Format: functional

Structure (SMILES) | Inhibition
CC(=O)Nc1cccc(Nc2nccc(-c3c(-c4cccc(NC(=O)c5c(F)cccc5F)c4)nn4ncccc34)n2)c1 | 96%
N=C(N)NN=CC(=O)Nc1ccc(Cl)c(C(F)(F)F)c1 | 100%
CC(C)C[C@H](NC(=O)c1ccc(OCCN2CCOCC2)cc1)C(=O)N[C@H](/C=N/N1CC(=O)NC1=O)CCc1ccccc1 | 88%
Cc1ccccc1CN1CCCN(Cc2ccc(C(=O)Nc3ccc(C(C)(C)C)cc3)cc2)CC1.O=C(O)C(F)(F)F | 89%
Cc1ccccc1C1CCN(C2CCC(NC(=O)/C=C/c3ccc(C#N)cc3)CC2)CC1 (stereo not drawn) | 87%
CN(CCCNc1ccc(C(=O)Nc2ccc(C(F)(F)F)cc2)cc1[N+](=O)[O-])Cc1ccccc1 | 100%
CC(=O)Nc1ccc(S(=O)(=O)Nc2ccc(Nc3nc(C)cc(N4CCCCC4)n3)cc2)cc1 | 89%
CS(=O)(=O)Cc1ccc(Nc2nccc(-c3c(-c4cccc(C(=O)Nc5c(F)cccc5F)c4)nn4ccccc34)n2)cc1 | 96%
FC(F)(F)c1ccc(Nc2nnnc3ccccc23)cc1 | 90%
O=C(Nc1cccc(CN2CCCN(Cc3ccc(O)cc3)CC2)c1)c1cccc(C(F)(F)F)c1.O=C(O)C(F)(F)F | 100%
Cc1cccc2nc(C(=O)Nc3nc(CN4CCC(C)CC4)cs3)cn12 | 94%
COc1cc(Nc2ccnc3cc(-c4ccccn4)ccc23)cc(OC)c1OC.Cl | 91%
COc1cccc(Nc2nccc(-c3c(-c4cccc(NC(=O)c5c(F)cccc5F)c4)nn4ccccc34)n2)c1 | 98%
